High-throughput results deposited in PubChem by Broad Institute.
An excerpt weighted towards active compounds, which were near 1.3% of everything screened.
Rce1 inh: inhibitors of yeast Ras-converting enzyme. Q03530. yeast membranes, quenched prenylated peptide cleavage fluorescence. calls only. 0.27% of 290,000 active;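 active = fall in fluorescence gain of 50% or more versus controls, with final raw signal at or below 3038400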
Target sequence (Q03530 whole entry, looked up): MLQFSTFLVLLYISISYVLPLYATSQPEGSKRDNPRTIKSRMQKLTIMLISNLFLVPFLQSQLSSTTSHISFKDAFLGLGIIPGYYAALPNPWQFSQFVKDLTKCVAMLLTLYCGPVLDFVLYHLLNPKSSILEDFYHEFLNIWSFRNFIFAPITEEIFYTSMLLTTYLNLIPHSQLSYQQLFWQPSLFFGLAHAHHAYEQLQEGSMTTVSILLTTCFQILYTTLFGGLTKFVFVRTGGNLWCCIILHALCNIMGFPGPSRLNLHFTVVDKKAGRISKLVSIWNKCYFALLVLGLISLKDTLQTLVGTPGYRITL
Statin myotox sup: suppressors of simvastatin-induced myotoxicity in C2C12 myotubes; ATP luminescence, 48 h; scaled: DMSO 0, geranylgeraniol control 100; rescue of ATP level, % at 7.49 µM; 0.78% of 330,000 active;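 active = mean ATP rescue above about 67%, or every replicate alone reaching that limit, limit read from the data, passing the limit was not always enough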;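 note: myotubes were challenged with 10 µM simvastatin during compound exposure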
HIF act: HIF pathway transcriptional activation; U2OS HRE-luciferase reporter, luminescence; normalized: DMSO 0%, desferrioxamine 100%; AID 1910; 0.32% of 300,000 active; activation, % at 7.5 µM (by protocol);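 active = mean activation of at least 10% of the iron chelator positive control signal, with at least half of replicates also reaching 10%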
PGC1a acetyl inh: PGC1a acetylation modulation, inhibitor mode; U2OS PGC1a acetylation, AlphaScreen anti-acetyl-lysine; with virally co-expressed GCN5 acetyltransferase; inhibition, % at 15.6 µM; 0.17% of 350,000 active; AID 651687;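 active = every replicate shows inhibition of at least 40%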
AI-2 QS mod: modulators of Vibrio harveyi AI-2 quorum sensing system; 0.4% of 300,000 active; activity change, % at 7.5 µM; Vibrio harveyi JMH597 AI-2 luminescence/OD600 ratio, 9 h; active compounds read low; strain lacks LuxN and CqsS sensors; 0 = neutral-control median; AID 2094; in the data active = activity change below about -75%, passing the limit was not always enough;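 note: luminescence divided by OD600 gain over 9 h not by final OD600 alone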
Hits are given with their value; - = inactive; ? = inconclusive; . = no result given; + = active, no number.

SMILES	Rce1 inh	Statin myotox sup	HIF act	PGC1a acetyl inh	AI-2 QS mod
CC(C)C#Cc1ccc([C@H]2[C@H]3CN(C(=O)c4ccc5c(c4)OCO5)CCCCN3[C@H]2CO)cc1	.	.	.	-	.
Cc1ccccc1NC(=O)c1onc2c1CCCC2	-	140	-	-	-
O=c1c2cccnc2n(-c2ccccc2)n1Cc1c(Cl)cccc1Cl	-	-	-	-	-
CCOCCCNC(=O)/C(C#N)=C/c1ccc(-c2ccc(S(=O)(=O)N3CCOCC3)cc2)o1	-	-	-	-	-
Cc1ccccc1NC(=O)CN1CCN(C)CC1	-	-	-	-	-
O=C(O)CCCCCN1C(=O)/C(=C\c2ccc(-c3ccc(Cl)cc3)o2)SC1=S	-	133	-	-	-
COc1ccc2c3c(n(C)c2c1)[C@H](CO)N(C(=O)c1ccncc1)CC31CN(C)C1	.	.	.	-	.
COc1ccc(C(NC(C)=O)c2cc(Cl)c3cccnc3c2O)cc1 (configuration not stated)	-	-	-	-	-
CCOC(=O)C[C@H]1c2ccccc2S(=O)(=O)N1Cc1cccc(C(F)(F)F)c1	-	-	-	.	-
O=[N+]([O-])c1ccc(Cl)cc1C=NNc1ccccn1	.	-	.	-	.
Cc1ccc(C(=O)NCc2ccccc2)cc1Br	-	-	-	-	-77.5
Cc1ccc(C(=O)NC(=S)NCc2ccccc2)cc1Br	-	-	-	-	-
CC(=O)Nc1sc(-c2ccccc2)nc1-c1ccccc1	-	.	205	-	-
CCCNC(=O)[C@@H]1[C@@H](CO)[C@@H]2Cn3c(ccc(-c4cccc(F)c4)c3=O)[C@H]1N2C(C)=O	.	-	.	.	.
Cc1cc(Nc2ccc(Cl)cc2)nc(N)n1	-	-	-	.	-
COc1ccc(NC(=O)N(C)C[C@H]2OCCCC[C@H](C)Oc3ccc(NS(=O)(=O)c4c(C)noc4C)cc3C(=O)N([C@@H](C)CO)C[C@H]2C)cc1	.	?	.	-	.
O=[N+]([O-])c1ccc(OCCCCN2CCCCC2)cc1	-	.	189	-	-
COc1ccc(/C=C2\SC(=O)N(CCC(=O)N(C)C3CCS(=O)(=O)C3)C2=O)cc1 (configuration not stated)	-	-	64.3	-	-
COc1cc(-c2nc3ccc4ccccc4c3c3c2CCC3)cc(OC)c1OC	-	94	-	-	-
CCC(=O)NC(c1ccc(Cl)cc1Cl)c1ccc2cccnc2c1O (configuration not stated)	-	-	102	-	-
CCC1CCCCN1C(=O)NC(=O)c1ccccc1 (configuration not stated)	+	-	-	.	-
Fc1ccc(CSc2ncnc3nc[nH]c23)cc1	-	157.9	-	-	-
CN1C(=O)c2cc(NC(=O)c3cscn3)ccc2OC[C@@H]2O[C@@H](CC(=O)N3CCCCC3)CC[C@H]21	.	-	.	-	.
CCCC(=O)N(Cc1cc2cc(C)ccc2[nH]c1=O)c1ccccc1OC	-	76.1	-	-	-
COc1ccc(OC)c(CN2CCN(Cc3ccc(OC)c(OC)c3OC)CC2)c1	.	-	.	.	.
SMILES	Rce1 inh	Statin myotox sup	HIF act	PGC1a acetyl inh	AI-2 QS mod
C[C@H](CO)N1C[C@H](C)[C@H](CN(C)Cc2ccc(C(=O)Nc3ccccc3N)cc2)Oc2ccc(NC(=O)Nc3cccc4ccccc34)cc2CC1=O	.	240	.	-	.
C[C@@H]1CN([C@H](C)CO)S(=O)(=O)c2ccc(-c3cccnc3)cc2O[C@@H]1CN(C)C(=O)C1CC1	.	-	.	-	.
CN(C)C(=O)C[C@H]1CC[C@H](NC(=O)C2CC2)[C@@H](CO)O1	.	-	.	-	.
O=C(c1ccccc1CCc1ccccc1)N1CCOCC1	-	114	-	-	-
COC(=O)CCC(=O)NNC(=O)c1ccc(Br)cc1	-	100.9	-	-	-
O=c1c2cccnc2n(-c2ccccc2)n1Cc1ccc(Cl)cc1	-	-	-	101	-
COc1ccc(S(=O)(=O)Nc2ccc3c(c2)CC(=O)N([C@@H](C)CO)C[C@@H](C)[C@H](CN(C)Cc2ccc(Oc4ccccc4)cc2)O3)cc1	.	97	.	-	.
CCN(CC)c1ccc(/C=N/NC(=O)C(O)(c2ccccc2)c2ccccc2)o1	+	.	-	.	-
O=C(N[C@H]1CC[C@H](CCn2cc(-c3ccccn3)nn2)O[C@H]1CO)c1ccncc1	.	-	.	-	.
COc1ccc(-c2c(C#Cc3ccc(N(C)C)cc3)c3ccccc3n2C)cc1	.	-	.	-	.
C[C@H]1CN([C@@H](C)CO)C(=O)c2cc(N(C)C)ccc2O[C@@H]1CN(C)Cc1ccc(C(=O)Nc2ccccc2N)cc1	.	81	.	-	.
Cn1c(CO)nc2c3ccccc3ccc21	-	.	36	.	-
O=C(O)C1CCC(=O)N(C2CCCCC2)C1c1ccccc1Cl (configuration not stated)	-	-	-	-	-
Cc1ccsc1C(=O)Nc1nnc(-c2ccco2)o1	-	-	-	-	-127.2
CCOC(=O)N1CCC(NC(=O)CCC(=O)N2CCOc3ccccc32)CC1	-	123.2	-	-	-
Cc1nc(Nc2ccccc2)sc1C(=O)Nc1ccccc1	-	.	-	.	-
CN(c1cc2c(c3c1ccn3C)C1CCC2C1)C1CCCCC1 (configuration not stated)	.	-	.	78	.
CC(C)(CO)CNc1ccn2nccc2n1	.	-	.	43	.
Cc1ccc(O)c(NC(=O)c2ccc3c(c2)C(=O)N(Cc2cccnc2)C3=O)c1	-	-	-	.	-
O=C1C(c2ccc(F)cc2)N(C2CCCCC2)C(=O)CN1C1CCCC1 (configuration not stated)	-	-	-	-	-
COc1ccc(S(=O)(=O)Nc2ccc3c(c2)CC(=O)N([C@@H](C)CO)C[C@H](C)[C@@H](CN(C)Cc2ccc(Cl)c(Cl)c2)O3)cc1	.	122	.	-	.
CS(=O)(=O)n1nc(-c2ccc(Cl)cc2)nc1N	-	.	-	-	-
O=C1c2ccccc2OC2(C=Cc3ccccc3O2)N1Cc1ccccc1 (configuration not stated)	-	-	-	-	-
COc1ccc(OC)c(NC(=O)CCC(=O)N(Cc2ccc(OC)c(OC)c2)c2nccs2)c1	-	.	-	.	-
CO[C@H]1CN(C)C(=O)c2ccc(NC(=O)Nc3c(C)noc3C)cc2OC[C@H](C)N(CC2CC2)C[C@@H]1C	.	.	.	-	.
SMILES	Rce1 inh	Statin myotox sup	HIF act	PGC1a acetyl inh	AI-2 QS mod
COc1cc(OC)cc(-c2ncc3ccccn23)c1	+	-	-	.	-
COc1ccc(C#Cc2c(-c3ccccc3)n(-c3ccccc3)c3ccc(CO)cc23)cc1	.	89	.	-	.
Cc1cc(NC(=O)c2ccccc2Cl)no1	-	-	-	-	-
C[C@H](CO)N1C[C@H](C)[C@@H](CN(C)Cc2ccc(-c3ccccc3)cc2)Oc2ccc(NS(=O)(=O)c3ccc(F)cc3)cc2CC1=O	.	-	.	-	.
CCCCC(=O)Nc1ccc(NC(=O)c2cccs2)cn1	-	.	-	49	-
C[C@H](CO)N1C[C@H](C)[C@@H](CN(C)C)Oc2c(NC(=O)Nc3ccc4c(c3)OCO4)cccc2C1=O	.	-	.	-	.
CCCC[C@@H]1CNC(=S)N1CCc1cccc2ccccc12	+	-	-	-	-
CC(C)CC(C(=O)Nc1cccc(O)c1)N1C(=O)c2ccccc2C1=O (configuration not stated)	-	-	-	.	-
COC(=O)c1scc(C)c1NC(=O)C1CCCCC1	-	83	-	-	-
